Experimental findings from PubChem BioAssay (Tox21) are described below.

Values joined by “and” are separate entries in the source; they are usually repeats but may differ in a detail not shown here. Identical values can stand only once. Active and inactive are the calls of the source. Unless noted, calls come from the whole dose curve; as a rule, active = well fitted curve in the direction sought with a large enough effect in the repeat runs; inconclusive = weak or mixed curves; inactive = no such curve, though single readings can be large; an effect the other way counts as inactive or inconclusive.

The nature of assay [1]: qHTS assay for small molecule agonists of the p53 signaling pathway (AID 651631; calls by dose curve; note: nearly all actives have a fitted effect of over 15% in size). The method in brief:
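HCT-116 p53RE-bla reporter line, 16 h compound treatment at 37 °C, then fluorescence after 2 h with B/G FRET substrate.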
(qHTS replaces the single test concentration by a dilution series.)

A short description of assay [2]: qHTS assay for small molecules that induce genotoxicity in human embryonic kidney cells expressing luciferase-tagged ATAD5 (AID 651632). Note: nearly all actives have a fitted effect of over 15% in size. In outline: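 Reporter cells (HEK293T) express luciferase-tagged ATAD5, a protein that accumulates after DNA damage. Treat 16 hr at 37C/5% CO2, add Amplite, wait 30 min at RT, and read luminescence.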
A short description of assay [3]: qHTS assay for small molecule agonists of the p53 signaling pathway - cell viability (AID 651633; calls by dose curve;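 note: p53RE-bla HCT reporter cells with a stable beta-lactamase p53 reporter; series mostly up to about 83 µM; nearly all actives have a fitted effect of over 30% in size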). The method in brief: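 Viability counter-read: CellTiter-Glo luminescence (30 min, room temperature) in the same p53RE-bla plates. These plates had been exposed to compounds for 16 h at 37 C.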
Assay [4] can be described thus: qHTS assay for small molecules that induce genotoxicity in human embryonic kidney cells expressing luciferase-tagged ATAD5 - cell viability (AID 651634; calls by dose curve; note: nearly all actives have a fitted effect of over 25% in size; note: potency is the fitted concentration of half-maximal effect). The method in brief: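 Seeding of 2,000 HEK293T ATAD5-luciferase cells per well preceded pin-tool compound transfer. Plates sat 15.5 hr at 37C under 5% CO2, then fluorescence was read after 30 min with CellTiter-Fluor.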

A short description of assay [5]: qHTS assay for small molecule disruptors of the mitochondrial membrane potential - cell viability (AID 720634; calls by dose curve;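 note: human HepG2 liver cancer cells; series mostly up to about 83 µM; nearly all actives have a fitted effect of over 20% in size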). The method in brief: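 Measuring cytotoxicity alongside mitochondrial potential, the screen quantified ATP by luminescence in HepG2 cells after 1 hr compound incubation and a 30 min room-temperature CellTiter-Glo step.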
Assay [6] can be described thus: qHTS assay for small molecule disruptors of the mitochondrial membrane potential (AID 720635). The method in brief: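 Mitochondrial membrane potential tracked with Mito-MPS dye, red aggregates (ex 540/em 590 nm) against green monomers (ex 490/em 535 nm). Compound treatment 1 hr at 37C, dye 30 min in HepG2.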
Assay [7] is described as follows: qHTS assay to test for compound auto fluorescence at 590 nm (red) in HepG2 cells (AID 720674). In outline: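 Red autofluorescence (Ex/Em 540/590 nm, Rose Bengal sodium equivalents) was measured in HepG2 cells, 2,000 per well in MEM plus 10% FBS, plated overnight at 37 C. Readings were taken 1 hr after adding 23 nL compound or DMSO, at 37 C and 5% CO2.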
Assay [8] can be described thus: qHTS assay to test for compound auto fluorescence at 535 nm (green) in HepG2 cells (AID 720675).
Assay [9] can be described thus: qHTS assay to test for compound auto fluorescence at 460 nm (blue) in HEK293 cells (AID 720678). In outline: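 Measured: blue fluorescence (Ex 405/Em 460 nm) of compound-treated HEK293 cells, incubated overnight at 37C with 5% CO2 and scaled to triamterene equivalents.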
Assay [10] is described as follows: qHTS assay to test for compound auto fluorescence at 590 nm (red) in HEK293 cells (AID 720679). The method in brief:
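Using HEK293 cells at 2,000 per well, the screen added 23 nL of each compound after cell attachment and incubated overnight (37C, 5% CO2). The plate reader then captured red-label fluorescence, Ex/Em 540/590nm.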

Assay [11] in a line: qHTS assay to test for compound auto fluorescence at 535 nm (green) in HEK293 cells (AID 720680).
Assay [12] can be described thus: qHTS assay to test for compound auto fluorescence at 460 nm (blue) in HEK293 cell free culture (AID 720681). The method in brief:
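Blue fluorescence (Ex 405/Em 460 nm, triamterene-equivalent) was read immediately after pin transfer of compound or DMSO into medium (DMEM, 10% FBS) without cells.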

Assay [13] is described as follows: qHTS assay to test for compound auto fluorescence at 590 nm (red) in HEK293 cell free culture (AID 720683). The method in brief:
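Red-channel autofluorescence of compounds in culture medium (DMEM, 10% FBS), no cells, measured at 540/590 nm. Rose Bengal sodium is the reference fluorophore for equivalence.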

Assay [14] in a line: qHTS assay to test for compound auto fluorescence at 590 nm (red) in HepG2 cell free culture (AID 720684). The method in brief: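 Steps: dispense MEM/10% FBS medium, no cells; pin compound or DMSO vehicle; read red channel, Ex/Em 540/590 nm. Output given as Rose Bengal sodium equivalents.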
The nature of assay [15]: qHTS assay to test for compound auto fluorescence at 460 nm (blue) in HepG2 cell free culture (AID 720685). The method in brief:
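Compound (23 nL) or DMSO pinned into cell-free MEM with 10% FBS; blue fluorescence read at 405/460 nm excitation/emission, expressed as auto-fluorescence equivalency to triamterene.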

A short description of assay [16]: qHTS assay to test for compound auto fluorescence at 535 nm (green) in HepG2 cell free culture (AID 720686).
Assay [17] can be described thus: qHTS assay to test for compound auto fluorescence at 460 nm (blue) in HepG2 cells (AID 720687). In outline: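 Blue-channel autofluorescence (Ex/Em 405/460 nm, triamterene-equivalent) was measured after 1 hr compound exposure at 37 C, 5% CO2. Cells were HepG2, plated overnight at 37 C in MEM plus 10% FBS.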
A short description of assay [18]: qHTS assay to test for compound auto fluorescence at 535 nm (green) in HEK293 cell free culture (AID 720682). The method in brief: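 Steps: dispense DMEM/10% FBS into empty wells; pin in compound or DMSO; measure fluorescence at 485/535 nm. Values are fluorescein equivalents.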
The target of assay [19] is Glucocorticoid receptor (Homo sapiens) (UniProt P04150). Kind of assay: qHTS assay to identify small molecule agonists of the glucocorticoid receptor (GR) signaling pathway (AID 720691; active = well fitted activation curve with a large enough effect in the signal ratio in the repeat runs, not every such curve was filed as active; inconclusive = weak or mixed curves, or effect the other way; inactive = no such curve, though single readings can be large or run the other way; the % refers to the signal ratio; note: potency is the fitted concentration of half-maximal effect). The method in brief: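 Reporter read-out: fluorescence intensity following 2 h room-temperature LiveBLAzer B/G FRET substrate loading. Prior step: GR-bla HeLa cells held 4 h, then treated 18 h at 37 C.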

Assay [20] has the same target. Kind of assay: qHTS assay to identify small molecule antagonists of the glucocorticoid receptor (GR) signaling pathway (AID 720692; active = well fitted inhibition curve with a large enough effect in the signal ratio in the repeat runs, not every such curve was filed as active; inconclusive = weak or mixed curves, or effect the other way; inactive = no such curve, though single readings can be large or run the other way; the % refers to the signal ratio). In outline:
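Dexamethasone (5 nM final) stimulated a stably integrated GRE-beta-lactamase reporter in HeLa cells during 18 h co-incubation with compounds; signal was quantified as fluorescence intensity of B/G FRET substrate after 2 h.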

Glucocorticoid receptor (Homo sapiens), sequence (P04150 whole entry, looked up): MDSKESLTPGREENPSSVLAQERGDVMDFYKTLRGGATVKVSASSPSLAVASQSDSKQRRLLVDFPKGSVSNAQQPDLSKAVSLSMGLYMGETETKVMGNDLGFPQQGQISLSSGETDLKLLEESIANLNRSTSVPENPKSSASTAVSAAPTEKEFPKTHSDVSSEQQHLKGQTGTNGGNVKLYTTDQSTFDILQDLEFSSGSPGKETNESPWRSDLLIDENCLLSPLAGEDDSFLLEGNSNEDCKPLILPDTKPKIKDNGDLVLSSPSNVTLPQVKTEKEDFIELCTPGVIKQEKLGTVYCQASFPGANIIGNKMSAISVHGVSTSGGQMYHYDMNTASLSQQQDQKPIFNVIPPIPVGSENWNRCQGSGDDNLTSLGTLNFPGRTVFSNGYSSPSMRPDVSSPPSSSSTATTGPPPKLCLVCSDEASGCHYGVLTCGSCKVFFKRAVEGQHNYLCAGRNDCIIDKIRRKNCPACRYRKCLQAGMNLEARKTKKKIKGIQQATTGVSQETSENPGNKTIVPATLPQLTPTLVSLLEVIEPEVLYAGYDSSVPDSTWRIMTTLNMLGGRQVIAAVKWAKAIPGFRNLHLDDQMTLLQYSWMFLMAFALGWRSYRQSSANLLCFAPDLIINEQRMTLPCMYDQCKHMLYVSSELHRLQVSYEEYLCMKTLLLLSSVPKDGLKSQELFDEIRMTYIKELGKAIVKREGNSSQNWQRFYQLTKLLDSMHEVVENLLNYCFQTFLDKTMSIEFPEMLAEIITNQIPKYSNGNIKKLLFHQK

`CC(=O)C(=O)O`: the Potency result in assay [1], in [2], in [3], in assay [4], in assay [5] and in assay [6] was “inactive” throughout. In addition, the Potency result in [7], in assay [8], in assay [9], in assay [10], in assay [11] and in assay [12] was “inactive” throughout. Further, the Potency result in assay [13], in assay [14], in assay [15], in assay [16] and in assay [17] was “inactive” throughout.
Regarding `CCCCCCCC(=O)OCC(COC(=O)CCCCCCC)OC(=O)CCCCCCC`, the Potency result in assay [1], in [2], in [3], in assay [4], in assay [5] and in assay [6] was “inactive” throughout. The Potency result in assay [7], in assay [8], in [9], in assay [10], in assay [11] and in [12] was “inactive” throughout. Also, the Potency result in assay [18], in assay [13], in assay [14], in [15], in assay [16] and in assay [17] was “inactive” in each case. Moreover, the Potency entry in assay [19] and in assay [20] was “inactive” throughout.
In the case of `O=C(O)CC(O)C(=O)O` (stereo not given), the Potency result in assay [1], in assay [2], in [3], in [4], in assay [5] and in assay [6] was “inactive” throughout. The Potency entry in [7], in assay [8], in [9], in assay [10], in assay [11] and in assay [12] was “inactive” throughout. The Potency entry in assay [18], in assay [13], in assay [14], in assay [15], in assay [16] and in assay [17] was “inactive” throughout.
Consider `CCCc1cc(=O)[nH]c(=S)[nH]1`, for which the Potency entry in assay [1], in [2], in assay [3], in [4], in assay [5] and in [6] was “inactive” in each case. Also, the Potency result in assay [7], in assay [8], in assay [9], in assay [10], in assay [11] and in assay [12] was “inactive” throughout. Also, the Potency entry in assay [13], in [14], in assay [15], in [16] and in assay [17] was “inactive” in each case.
In the case of `Cc1c(C(=O)O)c(O)cc2c1C(=O)c1c(O)c([C@@H]3O[C@H](CO)[C@@H](O)[C@H](O)[C@H]3O)c(O)c(O)c1C2=O`, the Potency result in assay [1], in assay [2], in [3], in assay [5], in assay [6] and in assay [7] was “inactive” in each case. The Potency entry in [8], in [9], in [10], in [11], in [12] and in assay [13] was “inactive” in each case. In addition, the Potency result in assay [14], in assay [15], in [16], in [17], in [19] and in [20] was “inactive” each time. Moreover, in assay [4], the Potency is 11.9 µM (active) and 37.6 µM (active) and 54.5 µM (active).
In the case of `CC1(C)O[C@@H]2C[C@H]3[C@@H]4CCC5=CC(=O)C=C[C@]5(C)[C@@]4(F)[C@@H](O)C[C@]3(C)[C@]2(C(=O)CO)O1`, the Potency entry in assay [1], in assay [2], in assay [3], in assay [4], in assay [5] and in assay [6] was “inactive” each time. For the same compound, the Potency result in assay [7], in assay [8], in [9], in assay [10], in assay [11] and in [12] was “inactive” throughout. Further, the Potency entry in assay [18], in [13], in assay [14], in [15], in assay [16] and in assay [17] was “inactive” each time. Also, in [19], the Potency was 3 nM [inconclusive] (active) and 349 nM [inconclusive] (active) and 1.4 nM (active).
Consider `CCCCNC(=O)NS(=O)(=O)c1ccc(C)cc1`, for which the Potency entry in assay [1], in assay [2], in [3], in [4], in assay [5] and in assay [6] was “inactive” throughout. The Potency entry in assay [7], in assay [8], in [9], in assay [10], in assay [11] and in assay [12] was “inactive” in each case. Further, the Potency entry in assay [18], in [13], in assay [14], in assay [15], in assay [16] and in assay [17] was “inactive” each time. The Potency result in [19] and in assay [20] was “inactive” throughout.
